# Measurements as given in PubChem BioAssay (NCI).
# Several values for one entry are separate records, joined by “and”; a condition that tells them apart may be missing. Equal values may be shown once. About 83,000 compounds went through this panel and 20% of them were active in at least one assay; those are over-represented in the sample as a whole.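 A percent growth of 40 corresponds to 60% growth inhibition; 0 means no net growth; -100 means all cells died. Active threshold: below 10.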 Unmarked numbers belong to inactive results. Activity calls are given as the source filed them.
# Test system: MDA-MB-468 breast
# Test: NCI-60 one-dose screen, 48 h (100 = growth as untreated, 0 = no growth, -100 = all killed)
# Settings: 10 µM unless noted
row,Structure (SMILES),growth
1,O=[N+]([O-])c1ccc2[nH]c(=S)n(/C=C(/c3ccc(Cl)cc3Cl)S(=O)(=O)Cc3ccc(Cl)cc3Cl)c2c1,111%
2,COc1ccc(-c2nc(Nc3cc(C)[nH]n3)c3ccccc3n2)cc1,47.3%
3,CCC(C)(C)C1CCC(O)CC1 (centres undefined),104%
4,O=C(Cc1ccc(-c2ccc(OCCN3CCOCC3)cc2)cn1)NCc1ccccc1,-17% (active)
5,CS(=O)(=O)Nc1cc(-c2ccc3ncc(C#N)c(NCc4cccc(F)c4)c3c2)cnc1Cl,-37.9% (active)
6,Cc1sc2nc(NCCc3cccs3)[nH]c(=O)c2c1C,82.4%
7,COC(=O)c1sccc1-c1cc(O)c(C(=O)Nc2ccccc2)s1,85.4%
8,CCCCOc1nc2ccc(OC)cc2cc1-c1cc(-c2ccc(Cl)cc2)nc(-c2ccc(Cl)cc2)c1,95.2%
9,CO[C@H]1CC(=O)n2c3ccccc3c3c4c(c5c6ccccc6n1c5c32)C(=O)NC4=O,34.2%
10,O=C1OCC2=C1C(c1cccc(C(F)(F)F)c1)c1cc3c(cc1N2CCO)OCO3 (centres undefined),-5.36% (active)
11,COC(=O)[C@]12CC[C@@H](C)[C@H](C)[C@@H]1C1=CC[C@@H]3[C@@]4(C)C[C@@H](OC(C)=O)[C@H](O)[C@@](C)(CO)[C@@H]4[C@H](O)C[C@@]3(C)[C@]1(C)CC2,-90.6% (active)
12,COc1ccc(Cn2cc3c(c2)-c2oncc2CC3)cc1OC,-7.7% (active)
13,CCOC(=O)c1cnc2ccc(Br)cc2c1Nc1cccc(S(=O)(=O)NC)c1,90.8%
14,Cn1cc(-c2csc(-c3cn(CCOC(N)=O)c4ccccc34)n2)c2cccnc21,16.2%
15,Cn1cc(-c2nn3cc(-c4ccncc4)nc3s2)c2cc(Br)ccc21,74.9%
16,COc1ccc(/C=C2\Oc3cc(OCCCCN4CCCC4)ccc3C2=O)cc1,74.5%
17,COC(=O)c1ccc2c(c1)[n+](=O)c(C(C)=O)c(C(F)(F)F)n2[O-],-83.7% (active)
18,CN1c2ccccc2C(C)(C)C12C=Cc1cc(O)ccc1O2 (centres undefined),4.08% (active)
19,COc1ccc(CN2c3ccccc3Sc3ccccc32)c(C(F)(F)F)c1,18.8%
20,CCOC(=N)CC(=O)Nc1cccc(C)c1Cl,90.8%

row,Structure (SMILES),growth
1,Cn1cc(-c2csc(-c3c[nH]c4ccc(Br)cc34)n2)c2cnccc21,-70.5% (active)
2,Clc1cccc(Cl)c1Cn1c(-c2cncs2)nc2ccccc21,52.6%
3,Nc1nc(N)c2c(n1)NC(c1ccccc1)CC(c1ccc(Nc3nc(NCCO)nc(Nc4ccc(Cl)cc4)n3)cc1)=N2 (centres undefined),-70.1% (active)
4,COc1cc2cc(Oc3ccc(NC(=O)Nc4ccc(Cl)c(Cl)c4)cc3)c(C)nc2cc1OCCN1CCCCC1,103%
5,CCN(CC)CCOc1ccccc1-n1c(C)ccc1-c1ccccc1,85.1%
6,CCN1C(=O)/C(=c2\sc3n(c2=O)C2C(NN=3)N(CC)C(=S)N2CC)c2ccccc21 (centres undefined),104%
7,CN(C)CCS(=O)(=O)CCN(C)C,105%
8,CCOC(=O)c1c(C)nc2c(c1N)/C(=C/c1cc(OC)c(OC)c(OC)c1)C(=O)N2c1ccc(OC)cc1,56%
9,Cc1ccc(C(=O)c2ccc(CC(=O)N/N=C/c3cccc(O)c3O)n2C)cc1,54.9%
10,O=C(O)c1nn(-c2ccc(Cl)cc2)nc1N1CCCC1,86%
11,O=C(Oc1cccc(OC(=O)c2ccccc2)c1)c1ccccc1,110% and 101%
12,Cn1c(=O)c2[nH]c(C3CC=CCC3)nc2n(C)c1=O (centres undefined),107%
13,CCOc1ccc2[nH]c(=S)sc2c1,107%
14,Cc1cc2nc3ccc(=[N+](C)C)cc-3sc2cc1N,-13.4% (active) and -40.6% (active)
15,COc1ccc(C2C=C(c3ccc(OC)c(OC)c3)N=C3SC=CN32)c(Br)c1 (centres undefined),54.5%
16,COc1ccc(/C=C(\C#N)c2ccccc2)cc1,91.2%
17,CC(C)(C)OC(=O)CN1CCc2c(sc3ncnc(N4CCN(c5ccc(F)cc5)CC4)c23)C1,92.3%
18,Cc1nn(CCO)c(C)c1N=[N+]([O-])c1c(C)nn(CCO)c1C,-59% (active)
19,O=S1(=O)c2ccccc2Oc2ccccc21,96.4%
